The nature of test [1]: ATG_DR4_LXR_CIS: Attagene CIS-FACTORIAL HepG2 Assay for human Liver X Receptor (LXR), DR4 submotif (AID 2282929). Conditions: HepG2 Attagene DR4 cis-reporter, mRNA transcription; actives raise or lower the signal. The method in brief: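 Fluorescence intensity of labelled reporter cDNA fragments, separated by capillary electrophoresis, gives the signal. HepG2 cells bearing cis-regulated reporter constructs were treated 24 h; activity fitted bidirectionally relative to DMSO negative control.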

Test [2] in a line: ATG_Ets_CIS: Attagene CIS-FACTORIAL HepG2 Assay for human Erythroblast Transformation Specific (ETS) (AID 2282941). Conditions: HepG2 ETS cis-reporter transcription, actives raise or lower the signal. The procedure, abridged: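 Multiplexed reporter transcript profiling: HepG2, 24 h treatment, total RNA to cDNA, PCR, 6-FAM labelling, HpaI cut, capillary electrophoresis. Gain- or loss-of-signal fitted against DMSO.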

Test [3] can be described thus: ATG_M_06_CIS: Attagene CIS-FACTORIAL HepG2 Assay for M06 Transcription Factor (Internal Marker) (AID 2282950). Conditions: HepG2 Attagene CIS-FACTORIAL M06 internal marker reporter; actives raise or lower the signal. The procedure, abridged:
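Measured 24 h post-dosing in transiently transfected HepG2 cells, this internal-marker endpoint reports reporter mRNA via RT-PCR with fluorescent primer extension and capillary electrophoresis. DMSO served as negative control and baseline for bidirectional fitting.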

For test [4], the target named is Hypoxia-inducible factor 1-alpha (Homo sapiens) (UniProt Q16665). The experiment in a line: ATG_HIF1a_CIS: Attagene CIS-FACTORIAL HepG2 Assay for human Hypoxia Inducible Factor 1 (HIF1A) (AID 2282951). Conditions: HepG2 Attagene cis-factorial HIF1a reporter transcription; actives raise or lower the signal. The procedure, abridged: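 Fluorescence intensity of capillary-separated, 6-FAM-labelled reporter amplicons gives mRNA induction in HepG2 cells carrying transfected cis-promoter reporter units; cells exposed 24 h, responses fitted up or down from DMSO.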

For test [5], the target named is Hepatocyte nuclear factor 6 (Homo sapiens) (UniProt Q9UBC0). The experiment in a line: ATG_HNF6_CIS: Attagene CIS-FACTORIAL HepG2 Assay for human Hepatocyte Nuclear Factor 6 (HNF6) (AID 2282952). The note with it: HepG2 Attagene cis-factorial HNF6 reporter transcription; actives raise or lower the signal. The procedure, abridged:
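Endogenous factor activity read in transiently transfected HepG2 via promoter-regulated reporter transcripts. RNA harvested 24 h post-dosing, reverse-transcribed, PCR-amplified, FAM-labelled, HpaI-digested and resolved by capillary electrophoresis; fitted in both directions against DMSO.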

Test [6] deals with Heat shock factor protein 1 (Homo sapiens) (UniProt Q00613). The experiment in a line: ATG_HSE_CIS: Attagene CIS-FACTORIAL HepG2 Assay for human Heat Shock Transcription Factor 1 (HSE) (AID 2282953). Conditions: HepG2 HSE cis-reporter, Attagene RNA transcription; actives raise or lower the signal. The procedure, abridged:
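Reporter mRNA induction in HepG2 is measured 24 h after dosing, using transiently transfected multiplexed cis-regulated reporter units. Signal comes from capillary electrophoresis of labelled RT-PCR products, with DMSO as negative control.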

Test [7] can be described thus: ATG_Sox_CIS: Attagene CIS-FACTORIAL HepG2 Assay for human SRY-box transcription factor (SOX) (AID 2282960). The note with it: HepG2 Attagene cis-factorial SOX reporter, mRNA; actives raise or lower the signal. The method in brief:
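Measures mRNA induction of a SOX1-associated reporter in HepG2 after 24 h dosing. Fluorescently labelled RT-PCR fragments are separated by capillary electrophoresis, and gain or loss relative to DMSO control is fitted.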

A short description of test [8]: ATG_TA_CIS: Attagene CIS-FACTORIAL HepG2 Assay for human TA Basal Promoter (AID 2282964). The note with it: HepG2 Attagene CIS-factorial TA basal promoter reporter; actives raise or lower the signal. The procedure, abridged: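 Cis-factorial format in HepG2: reporters report endogenous factors, not chimeric Gal4 fusions. After 24 h treatment, reporter transcripts were measured by RT-PCR-capillary electrophoresis fluorescence, analysed bidirectionally versus DMSO.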

Test [9] can be described thus: ATG_TCF_b_cat_CIS: Attagene CIS-FACTORIAL HepG2 Assay for human T-Cell-Factor with beta-catenin (TCF/b-cat) (AID 2282965). The note with it: HepG2 TCF/beta-catenin cis-reporter transcription, actives raise or lower the signal. The procedure, abridged:
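Measured: reporter mRNA in HepG2 transiently transfected with cis-promoter reporter units, 24 h after chemical addition. Fitting was bidirectional, DMSO as negative control.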

The nature of test [10]: ATG_TGFb_CIS: Attagene CIS-FACTORIAL HepG2 Assay for human Transforming Growth Factor (TGF) (AID 2282967). The note with it: HepG2 Attagene CIS TGFb reporter, mRNA transcription; actives raise or lower the signal. The method in brief:
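Multiplexed cis-reporter HepG2 system, 24 h treatment; mRNA induction read by fluorescence after RT-PCR and CE; DMSO negative control, bidirectional curve fitting.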

The target in test [11] is X-box-binding protein 1 (Homo sapiens) (UniProt P17861). In words: ATG_Xbp1_CIS: Attagene CIS-FACTORIAL HepG2 Assay for human X-box Binding Protein 1 (XBP1) (AID 2282972). The note with it: HepG2 XBP1 cis-element reporter, Attagene multiplex; actives raise or lower the signal. The procedure, abridged:
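Human hepatoma HepG2, cis-element reporter system, 24 h treatment; mRNA quantified by RT-PCR/CE fluorescence; fit relative to DMSO.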

The target of test [12] is Transcriptional activator Myb (Homo sapiens) (UniProt P10242). The experiment in a line: ATG_Myb_CIS: Attagene CIS-FACTORIAL HepG2 Assay for human Myeloblastosis (Myb) Proto-Oncogene Transcription Factor (AID 2282986). Conditions: HepG2 Attagene CIS-FACTORIAL Myb reporter transcription; actives raise or lower the signal. The procedure, abridged: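 Transiently transfected HepG2 cells, treated 24 h. Reporter mRNA quantified by RT-PCR/capillary electrophoresis; bidirectional fit relative to DMSO.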

For test [13], the target named is Nuclear respiratory factor 1 (Homo sapiens) (UniProt Q16656). In words: ATG_NRF1_CIS: Attagene CIS-FACTORIAL HepG2 Assay for human Nuclear Respiratory Factor 1 (NRF1) Orphan Gene (AID 2282987). Conditions: HepG2 NRF1 cis-element reporter, Attagene multiplex; actives raise or lower the signal. The method in brief:
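Cells (HepG2, transient MRTU transfection) are exposed to compound for 24 h, then RNA isolated and reporter mRNA amplified and fluorescently labelled. Fragments are separated by capillary electrophoresis; signal change is fitted bidirectionally relative to DMSO.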

Test [14] has as its target Myc proto-oncogene protein (Homo sapiens) (UniProt P01106). In words: ATG_Myc_CIS: Attagene CIS-FACTORIAL HepG2 Assay for human Myelocytomatosis (Myc) Proto-Oncogene Transcription Factor (AID 2282990). The note with it: HepG2, Attagene cis-reporter transcription factor activity; actives raise or lower the signal. The procedure, abridged:
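Cells of the HepG2 human liver line bear multiple cis-driven reporter transcription units. Reporter mRNA after 24 h exposure is reverse-transcribed, amplified, labelled and resolved by capillary electrophoresis, with gain- or loss-of-signal fitting relative to DMSO.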

Test [15] in a line: ATG_NRF2_ARE_CIS: Attagene CIS-FACTORIAL HepG2 Assay for human Nuclear Factor Erythroid 2 Related Factor 2 (NFR2) response to Antioxidant Response Elements (ARE) (AID 2282992).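 As to AC50: reporter mRNA level measured by RT-PCR and capillary electrophoresis fluorescence.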 Conditions: HepG2 Attagene ARE/NRF2 reporter, transcription factor activity; actives raise or lower the signal. The procedure, abridged: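 Fluorescence intensity of reporter-specific cDNA fragments, separated by capillary electrophoresis, reflects mRNA induction in transfected HepG2 cells at 24 h. Activity is fitted bidirectionally, DMSO serving as baseline.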

Test [16] can be described thus: ATG_Oct_MLP_CIS: Attagene CIS-FACTORIAL HepG2 Assay for human Octamer-Binding Transcription Factor (Oct) (AID 2282993). The note with it: HepG2 Attagene cis-factorial Oct reporter, mRNA; actives raise or lower the signal. The method in brief:
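After 24 h compound exposure, transfected HepG2 cells were lysed for total RNA; reporter-specific cDNA was PCR-amplified, fluorescently labelled and sized by capillary electrophoresis. Bidirectional curve fitting used DMSO as baseline.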

Test [17] has as its target Nuclear receptor subfamily 1 group I member 2 (Homo sapiens) (UniProt O75469). In words: ATG_PXR_TRANS: Attagene TRANS-FACTORIAL HepG2 Assay for human Pregnane X Receptor (PXR) (AID 2283008; active = hit-call score of the fitted dose curve at least 0.9, where 1 is the maximum). The method in brief:
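Transient HepG2 transfectants carrying multiplexed reporter transcription units; PXR activity read through a Gal4 chimera. 24 h exposure. RT-PCR/CE fluorescence; upward curve fit referenced to DMSO.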

The nature of test [18]: ATG_XTT_Cytotoxicity: Cytotoxicity Assessment in the Attagene TRANS-FACTORIAL HepG2 Assay (AID 2283584; active = hit-call score of the fitted dose curve at least 0.9, where 1 is the maximum). The procedure, abridged:
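Viability endpoint from XTT after 24 h chemical exposure of reporter-transfected human HepG2 liver cells; signal loss fitted relative to DMSO negative control.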

For test [19], the target named is Cellular tumor antigen p53 (Homo sapiens) (UniProt P04637). In words: ATG_p53_CIS: Attagene CIS-FACTORIAL HepG2 Assay for human p53 Transcription Factor (AID 2282994). The note with it: HepG2 p53 cis-element reporter, Attagene mRNA; actives raise or lower the signal. The procedure, abridged: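 Transiently transfected HepG2 (multiple cis reporter transcription units); exposure 24 h; reporter RNA via RT-PCR, 6-FAM extension, 2 h HpaI digest at 37 C, CE detection; DMSO baseline.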

Test [20] can be described thus: ATG_TAL_CIS: Attagene CIS-FACTORIAL HepG2 Assay for human TAL Basal Promoter (AID 2282966).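 Also: background control endpoint measuring basal TAL promoter reporter mRNA not a specific factor.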 The note with it: HepG2 Attagene cis-factorial TAL promoter reporter; actives raise or lower the signal. The procedure, abridged:
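Background-control endpoint: basal TAL promoter reporter transcripts in transiently transfected HepG2, measured 24 h after dosing. Read-out by RT-PCR with fluorescent primer extension and capillary electrophoresis; gain or loss of signal fitted relative to DMSO.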

Records with an inconclusive call do not appear. Active and inactive are the calls of the source. The calls were made as follows, unless noted: active = hit-call score of the fitted dose curve at least 0.9, where 1 is the maximum; inactive = score below 0.9.

Chain of Nuclear respiratory factor 1 (Homo sapiens) (Q16656 whole entry, looked up, the tested form may be a part): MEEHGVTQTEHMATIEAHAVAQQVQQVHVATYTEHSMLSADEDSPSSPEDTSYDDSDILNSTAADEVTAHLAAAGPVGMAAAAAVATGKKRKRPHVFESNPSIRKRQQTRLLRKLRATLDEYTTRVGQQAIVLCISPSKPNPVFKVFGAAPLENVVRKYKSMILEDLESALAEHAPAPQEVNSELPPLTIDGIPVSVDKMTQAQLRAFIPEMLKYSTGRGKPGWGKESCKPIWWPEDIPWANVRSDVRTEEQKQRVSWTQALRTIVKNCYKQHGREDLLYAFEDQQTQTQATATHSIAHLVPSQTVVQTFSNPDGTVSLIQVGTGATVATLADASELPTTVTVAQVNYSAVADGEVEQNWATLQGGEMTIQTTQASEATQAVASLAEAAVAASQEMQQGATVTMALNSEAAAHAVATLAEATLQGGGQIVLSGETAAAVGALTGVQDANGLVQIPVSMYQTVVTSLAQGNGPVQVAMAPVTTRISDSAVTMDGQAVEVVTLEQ
Chain of Hypoxia-inducible factor 1-alpha (Homo sapiens) (Q16665 whole entry, looked up): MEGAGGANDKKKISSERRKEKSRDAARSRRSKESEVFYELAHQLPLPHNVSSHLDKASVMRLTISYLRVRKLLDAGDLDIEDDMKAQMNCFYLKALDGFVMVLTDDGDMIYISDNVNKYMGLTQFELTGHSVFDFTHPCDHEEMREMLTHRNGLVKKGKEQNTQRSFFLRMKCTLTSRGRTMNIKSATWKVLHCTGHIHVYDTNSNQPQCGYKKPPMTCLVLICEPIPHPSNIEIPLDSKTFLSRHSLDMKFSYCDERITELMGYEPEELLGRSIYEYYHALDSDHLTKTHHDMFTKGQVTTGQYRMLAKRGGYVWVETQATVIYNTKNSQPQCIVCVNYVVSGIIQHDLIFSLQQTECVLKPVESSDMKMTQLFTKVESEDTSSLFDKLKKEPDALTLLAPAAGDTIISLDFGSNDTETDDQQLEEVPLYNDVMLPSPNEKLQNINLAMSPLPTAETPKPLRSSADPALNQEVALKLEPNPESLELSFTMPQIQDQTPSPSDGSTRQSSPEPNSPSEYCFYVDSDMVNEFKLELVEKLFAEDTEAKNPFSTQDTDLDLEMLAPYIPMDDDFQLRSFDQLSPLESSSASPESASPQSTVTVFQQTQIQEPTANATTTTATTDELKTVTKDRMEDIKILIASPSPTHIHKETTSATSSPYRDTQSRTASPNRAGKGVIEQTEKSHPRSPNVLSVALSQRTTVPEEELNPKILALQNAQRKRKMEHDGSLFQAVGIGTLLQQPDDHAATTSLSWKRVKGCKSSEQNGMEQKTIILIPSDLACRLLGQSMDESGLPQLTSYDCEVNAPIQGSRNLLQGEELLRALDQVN
Chain of Heat shock factor protein 1 (Homo sapiens) (Q00613 whole entry, looked up): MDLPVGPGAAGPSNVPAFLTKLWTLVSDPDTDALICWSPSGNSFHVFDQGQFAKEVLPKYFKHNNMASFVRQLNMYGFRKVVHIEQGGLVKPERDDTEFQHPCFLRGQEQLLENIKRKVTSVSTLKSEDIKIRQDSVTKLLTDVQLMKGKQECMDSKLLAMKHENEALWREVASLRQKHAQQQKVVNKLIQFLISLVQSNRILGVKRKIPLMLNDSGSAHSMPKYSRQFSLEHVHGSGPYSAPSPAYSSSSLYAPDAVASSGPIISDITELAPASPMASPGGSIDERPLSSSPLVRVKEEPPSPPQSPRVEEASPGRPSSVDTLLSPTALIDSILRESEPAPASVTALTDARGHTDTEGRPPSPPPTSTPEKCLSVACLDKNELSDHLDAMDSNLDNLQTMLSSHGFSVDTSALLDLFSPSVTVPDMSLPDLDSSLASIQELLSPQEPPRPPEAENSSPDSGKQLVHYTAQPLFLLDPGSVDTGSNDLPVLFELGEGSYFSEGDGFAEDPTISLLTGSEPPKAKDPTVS
Chain of Hepatocyte nuclear factor 6 (Homo sapiens) (Q9UBC0 whole entry, looked up): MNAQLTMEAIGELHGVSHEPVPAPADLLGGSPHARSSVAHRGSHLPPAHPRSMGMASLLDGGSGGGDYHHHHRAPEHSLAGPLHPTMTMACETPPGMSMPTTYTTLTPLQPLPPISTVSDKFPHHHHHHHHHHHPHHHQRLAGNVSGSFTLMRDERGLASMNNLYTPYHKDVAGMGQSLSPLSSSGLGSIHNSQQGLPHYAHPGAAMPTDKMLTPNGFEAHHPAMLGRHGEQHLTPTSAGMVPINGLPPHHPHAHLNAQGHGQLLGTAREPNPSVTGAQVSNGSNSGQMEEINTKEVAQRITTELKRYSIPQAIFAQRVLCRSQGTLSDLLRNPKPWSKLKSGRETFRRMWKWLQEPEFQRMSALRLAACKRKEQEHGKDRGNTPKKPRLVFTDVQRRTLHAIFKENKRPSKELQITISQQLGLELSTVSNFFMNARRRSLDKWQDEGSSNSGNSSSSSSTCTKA
Chain of Transcriptional activator Myb (Homo sapiens) (P10242 whole entry, looked up): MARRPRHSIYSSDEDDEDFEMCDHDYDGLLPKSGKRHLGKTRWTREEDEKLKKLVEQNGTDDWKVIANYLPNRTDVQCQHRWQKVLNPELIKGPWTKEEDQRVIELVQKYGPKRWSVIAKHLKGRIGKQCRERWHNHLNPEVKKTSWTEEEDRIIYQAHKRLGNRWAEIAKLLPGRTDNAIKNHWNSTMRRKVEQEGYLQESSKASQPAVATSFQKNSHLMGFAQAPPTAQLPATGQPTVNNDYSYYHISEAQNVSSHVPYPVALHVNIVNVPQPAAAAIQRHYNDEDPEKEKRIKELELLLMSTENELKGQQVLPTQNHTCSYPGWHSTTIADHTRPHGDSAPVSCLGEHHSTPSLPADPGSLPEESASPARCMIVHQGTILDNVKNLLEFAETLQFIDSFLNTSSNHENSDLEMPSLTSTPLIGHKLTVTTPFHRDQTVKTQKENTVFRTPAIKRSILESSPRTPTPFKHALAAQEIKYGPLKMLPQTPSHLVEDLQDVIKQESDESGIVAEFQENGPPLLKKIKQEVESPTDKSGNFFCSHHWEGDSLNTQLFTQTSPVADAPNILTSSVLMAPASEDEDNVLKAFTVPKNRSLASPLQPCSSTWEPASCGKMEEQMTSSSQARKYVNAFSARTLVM
Chain of X-box-binding protein 1 (Homo sapiens) (P17861 whole entry, looked up): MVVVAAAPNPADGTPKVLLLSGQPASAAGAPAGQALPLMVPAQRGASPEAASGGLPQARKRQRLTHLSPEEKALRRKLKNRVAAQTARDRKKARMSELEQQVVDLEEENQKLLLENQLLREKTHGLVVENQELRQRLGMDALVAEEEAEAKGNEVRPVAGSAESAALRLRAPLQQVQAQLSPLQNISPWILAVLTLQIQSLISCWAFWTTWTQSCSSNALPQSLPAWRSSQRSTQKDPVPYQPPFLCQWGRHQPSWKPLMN
Chain of Myc proto-oncogene protein (Homo sapiens) (P01106 whole entry, looked up): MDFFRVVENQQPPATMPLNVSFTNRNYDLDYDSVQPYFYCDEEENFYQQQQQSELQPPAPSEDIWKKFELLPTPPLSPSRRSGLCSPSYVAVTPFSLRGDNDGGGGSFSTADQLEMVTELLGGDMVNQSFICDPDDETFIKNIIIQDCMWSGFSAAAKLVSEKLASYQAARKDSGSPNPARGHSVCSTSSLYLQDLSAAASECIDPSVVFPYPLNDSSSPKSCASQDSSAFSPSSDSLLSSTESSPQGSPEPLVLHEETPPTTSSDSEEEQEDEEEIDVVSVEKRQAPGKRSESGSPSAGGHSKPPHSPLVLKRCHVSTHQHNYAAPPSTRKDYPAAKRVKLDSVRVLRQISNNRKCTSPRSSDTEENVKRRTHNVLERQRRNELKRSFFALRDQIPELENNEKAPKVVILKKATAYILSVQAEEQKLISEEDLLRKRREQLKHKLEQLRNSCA
Chain of Cellular tumor antigen p53 (Homo sapiens) (P04637 whole entry, looked up): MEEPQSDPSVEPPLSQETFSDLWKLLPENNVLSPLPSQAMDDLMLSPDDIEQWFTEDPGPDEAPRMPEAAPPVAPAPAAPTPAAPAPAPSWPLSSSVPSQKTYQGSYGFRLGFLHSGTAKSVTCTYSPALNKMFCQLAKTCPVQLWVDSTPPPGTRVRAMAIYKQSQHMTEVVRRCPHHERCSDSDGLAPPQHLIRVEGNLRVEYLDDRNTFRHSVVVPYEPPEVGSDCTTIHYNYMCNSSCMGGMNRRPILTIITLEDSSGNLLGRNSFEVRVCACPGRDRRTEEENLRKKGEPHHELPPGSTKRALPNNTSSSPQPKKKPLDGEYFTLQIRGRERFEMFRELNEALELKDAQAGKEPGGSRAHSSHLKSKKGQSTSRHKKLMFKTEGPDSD
Chain of Nuclear receptor subfamily 1 group I member 2 (Homo sapiens) (O75469 whole entry, looked up, the tested form may be a part): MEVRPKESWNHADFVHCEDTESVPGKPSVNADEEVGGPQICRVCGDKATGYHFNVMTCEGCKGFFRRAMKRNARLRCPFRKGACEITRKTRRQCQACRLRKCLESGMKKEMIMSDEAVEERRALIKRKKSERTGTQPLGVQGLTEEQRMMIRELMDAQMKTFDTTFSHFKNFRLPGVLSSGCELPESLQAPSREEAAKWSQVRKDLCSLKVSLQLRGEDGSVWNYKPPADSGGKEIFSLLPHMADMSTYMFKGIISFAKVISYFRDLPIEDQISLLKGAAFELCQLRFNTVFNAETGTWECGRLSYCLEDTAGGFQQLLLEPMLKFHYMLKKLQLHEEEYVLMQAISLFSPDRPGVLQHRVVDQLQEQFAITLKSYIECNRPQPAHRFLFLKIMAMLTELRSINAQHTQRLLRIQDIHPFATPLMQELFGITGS

With `CCOc1ccc2c(c1)C(C)CC(C)(C)N2` (stereo unspecified), the compound was classed as inactive in [1], in test [2], in test [3], in [4], in [5] and in test [6]. The result in test [7], in test [8], in [9], in test [10], in test [11] and in [12] was inactive. The result in test [13], in test [14], in test [15], in test [16] and in [18] was inactive. For the same compound, the AC50 in [17] was 3.63 µM (active).
Consider `CCC(C)NC(N)=O` (stereo unspecified), for which the compound was called inactive in test [1], in test [3], in test [4], in test [5], in test [6] and in [7]. In addition, the compound was called inactive in [8], in test [9], in [10], in [11], in test [12] and in [13]. Also, the outcome in [14], in test [15], in [16], in test [19] and in [18] was inactive.
Consider `c1ccc2c(c1)Oc1ccccc1S2`, for which the AC50 in test [1] is 171 µM (active); in test [15], 146 µM (active). Further, the compound was classed as inactive in test [2], in test [3], in [4], in test [5], in test [6] and in [8]. The compound was classed as inactive in [9], in test [20], in [10], in test [11], in [12] and in test [13]. For the same compound, the compound was classed as inactive in test [14], in [16], in test [19], in [17] and in [18].
In the case of `NC(=O)c1ccc([N+](=O)[O-])cc1Cl`, the outcome in test [1], in test [2], in [4], in [5], in test [6] and in test [7] was inactive. For the same compound, the compound was classed as inactive in test [8], in [9], in [20], in test [10], in test [11] and in test [12]. Further, the result in test [13], in test [14], in test [15], in test [16], in test [19] and in test [17] was inactive. For the same compound, in test [18], the result was inactive.
As to `C=C(C)C(=O)OCC1CCCO1` (stereo unspecified), the outcome in test [1], in test [3], in test [4], in test [5], in test [6] and in test [7] was inactive. In addition, the compound was called inactive in test [8], in test [9], in test [20], in test [10], in test [11] and in test [12]. Also, the call in test [13], in test [14], in test [15], in [16], in [19] and in [17] was inactive.
For `CNC[C@H](O)[C@@H](O)[C@H](O)[C@H](O)CO`, the compound was called inactive in [1], in test [2], in test [5], in test [6], in test [8] and in [9]. The outcome in test [20], in test [10], in test [11], in test [12], in test [13] and in test [14] was inactive. Moreover, the compound was classed as inactive in test [15], in [16], in [19] and in test [18].
With `CC/C=C\CC/C=C/C(OCC)OCC`, the outcome in [1], in test [4], in [5], in test [8], in [9] and in test [20] was inactive. Also, the call in test [10], in test [11], in [12], in test [13], in test [14] and in test [16] was inactive. In addition, the result in test [17] was inactive. The figures for the AC50 in [6], in [15] and in test [19] were 156 µM (active), 26.2 µM (active) and 187 µM (active), respectively.
As to `COCCCN`, the compound was called inactive in test [1], in test [3], in test [4], in test [5], in test [6] and in test [7]. In addition, the compound was classed as inactive in test [8], in test [9], in [20], in test [10], in test [11] and in test [12]. The result in [13], in test [14], in test [15], in test [16], in test [19] and in test [18] was inactive.

Values taken from PubChem BioAssay (EPA / NIEHS).
